Growth data for 36 molecules are collected here from PubChem BioAssay (NCI).

Values joined by “and” are separate entries in the source; they are usually repeats but may differ in a detail not shown here. Equal entries are not always repeated. This is part of a sample that, as a whole, favours compounds with a hit. Of some 83,000 tested, about 20% had one in any assay.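 48-hour exposure, single concentration, 96-well plates; percent growth endpoint where 0 means no net growth. Active: below 10.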 A structure can be active in one record and inactive in another. Active and inactive are the calls of the source.

The subject of the first experiment is DU-145 prostate. Briefly: NCI-60 one-dose screen, 48 h (100 = growth as untreated, 0 = no growth, -100 = all killed). The settings on record: 10 µM unless noted.
For the molecule `COc1ccc(/C(C#N)=C/c2ccccn2)cc1`, the growth is 107% (inactive) and 120% (inactive).
For the molecule `O=C1OC2(c3ccccc31)c1ccc(O)c(O)c1Oc1c2ccc(O)c1O`, the growth was 116% (inactive) and 119% (inactive).
Take `CC(=O)Nc1cccc2c1CCCC2`: the growth was 107% (inactive) and 101% (inactive).
The same measure, in the same setting: the same measure for `CN(C)c1ccc2nc3ccc(N)cc3[n+](-c3ccccc3)c2c1`: 46.7% (inactive) and 2.32% (active); for `CCN(CC)CCOc1ccc(/C=N/Nc2nc3c([nH]2)c(=O)n(C)c(=O)n3C)cc1`: 115% (inactive) and 108% (inactive); for `O=C1CCN(Cc2ccccc2)C(=S)N1`: 140% (inactive) and 107% (inactive).
`CC(C)Cc1ccc(C(C)C(=O)NCc2ccc(Cn3c(=O)sn(CCCI)c3=O)cc2)cc1` (configuration not stated): the growth is 94% (inactive) and -88.2% (active).
With `CCc1c(CC(=O)O)c2cc(C)ccc2n1Cc1ccc(Cl)cc1`, the growth was 106% (inactive) and 105% (inactive).
Regarding `CNC(=O)c1ccc(C)c(-n2c(C)cc(OCc3ccc(F)cc3F)c(Br)c2=O)c1`, the growth is 91.6% (inactive) and 95.9% (inactive).
Regarding `O=[N+]([O-])c1ccc(-n2[nH]nnc2=S)cc1`, the growth is 112% (inactive).
Turning to `COC(=O)/C=C/c1cc(O)c2c(c1)C(C(=O)OC)C(c1ccc(O)c(O)c1)O2` (configuration not stated), the growth was 11.7% (inactive) and 7.05% (active).
In the case of `COC(=O)c1nc(N)nc(C(=O)OC)c1C(=O)c1ccc(OC)cc1`, the growth is 97.2% (inactive) and 48.2% (inactive).
The same measure, in the same setting: the same measure for `COc1cc2c(c(OC)c1OC)-c1ccc(OC)c(=O)cc1[C@@H](NC(C)=O)CC2`: -26.3% (active) and 0.564% (active) and -28.6% (active); for `CN1CCN(c2ccc3nc(-c4c(N)c5c(F)cccc5[nH]c4=O)[nH]c3c2)CC1`: 33.5% (inactive) and 29.3% (inactive).
As to `NC(=S)NN=C1CCC(C2CCCCC2)CC1` (configuration not stated), the growth was 96.7% (inactive) and 103% (inactive).
For the molecule `c1ccc2cc(C[n+]3ccn(Cc4ccc5ccccc5n4)c3)ccc2c1`, the growth is 21.9% (inactive) and 64.5% (inactive).
On to `CN(C)CCC(=O)c1ccc(Cl)cc1`, for which the growth was 112% (inactive) and 133% (inactive).
On the same count and under the same terms, the same measure for `Fc1ccccc1Nc1n[nH]c(=S)s1`: 110% (inactive); for `CCOc1ccc2cc(-c3nn(CC4CCN(C)CC4)c4ncnc(N)c34)ccc2c1`: 102% (inactive) and 69.9% (inactive); for `CC[N+](CC)(CC(=O)Nc1c(C)cccc1C)Cc1ccccc1`: 101% (inactive).
Regarding `CC1=CCC2CC1C2(C)C` (configuration not stated), the growth is 98.6% (inactive) and 112% (inactive).
`CC1(C)[C@@H](OC(=O)CCC(=O)O)CC[C@]2(C)[C@H]3C(=O)C=C4[C@@H]5C[C@@](C)(C(=O)O)CC[C@]5(C)CC[C@@]4(C)[C@]3(C)CC[C@@H]12`: the growth is 101% (inactive) and -1.77% (active).
As to `CCC(O)c1ccccc1` (configuration not stated), the growth is 120% (inactive) and 118% (inactive).
As to `CN(Cc1ccccc1)Cc1ccccc1`, the growth was 107% (inactive).
As to `COc1ccc(-c2ncnc3c2ncn3C/C=C/CCl)cc1`, the growth was 81.8% (inactive) and 112% (inactive).
Consider `NS(=O)(=O)c1cc2c(cc1Cl)NC(C(Cl)Cl)NS2(=O)=O` (configuration not stated), for which the growth was 108% (inactive) and 112% (inactive).
In the case of `O=Nc1ccc(O)cc1`, the growth is 97.1% (inactive) and 114% (inactive).
On to `COc1ccc2c(=O)cc(-c3ccccc3)[nH]c2c1`, for which the growth was 15% (inactive) and 19.1% (inactive).
On the same count and under the same terms, the figure for `O=CC(O)C(O)C(O)CO` (configuration not stated) is 107% (inactive) and 108% (inactive); for `CN(C)c1ccc(/C=C(\C#N)c2ccccc2)cc1` it is 15.7% (inactive) and 38.1% (inactive).
As to `OCCN1CCN(CCO)CC1`, the growth was 117% (inactive) and 111% (inactive) and 123% (inactive).
`CC1=C[C@H]2c3c(c(O)c(O)c4oc5cc(O)cc(O)c5c(=O)c34)[C@H](c3cc(O)c(O)c4oc5cc(O)cc(O)c5c(=O)c34)[C@H]2C(C)(C)C1`: the growth is 22.6% (inactive) and -4.25% (active).
Same read-out and setting: the same measure for `CCOc1ccc2c(S(=O)(=O)O)cccc2c1[N+](=O)[O-]`: 104% (inactive) and 116% (inactive); for `Nc1ccccc1Nc1ccccc1`: 100% (inactive) and 93.4% (inactive).
With `Oc1ccccc1C=NCC1CCC(CN=Cc2ccccc2O)CC1` (configuration not stated), the growth was 3.17% (active).
As for `Clc1ccc(NC(Nc2ccc(Cl)cc2)C(Cl)(Cl)Cl)cc1`, the growth was 112% (inactive) and 100% (inactive).

A further experiment deals with K-562 leukemia. The description is as above. The conditions noted are these: 10 µM unless noted.
On to `COc1ccc(/C(C#N)=C/c2ccccn2)cc1`, for which the growth is 101% (inactive) and 85.6% (inactive).
As for `O=C1OC2(c3ccccc31)c1ccc(O)c(O)c1Oc1c2ccc(O)c1O`, the growth was 115% (inactive) and 92.6% (inactive).
As for `CC(=O)Nc1cccc2c1CCCC2`, the growth was 109% (inactive) and 110% (inactive).
For the molecule `CN(C)c1ccc2nc3ccc(N)cc3[n+](-c3ccccc3)c2c1`, the growth is 9.29% (active) and 18.5% (inactive).
For `CCN(CC)CCOc1ccc(/C=N/Nc2nc3c([nH]2)c(=O)n(C)c(=O)n3C)cc1`, the growth is 109% (inactive) and 103% (inactive).
Regarding `O=C1CCN(Cc2ccccc2)C(=S)N1`, the growth was 87% (inactive).
For `CC(C)Cc1ccc(C(C)C(=O)NCc2ccc(Cn3c(=O)sn(CCCI)c3=O)cc2)cc1` (configuration not stated), the growth is 3.55% (active).
For the molecule `CCc1c(CC(=O)O)c2cc(C)ccc2n1Cc1ccc(Cl)cc1`, the growth was 152% (inactive).
In the case of `CNC(=O)c1ccc(C)c(-n2c(C)cc(OCc3ccc(F)cc3F)c(Br)c2=O)c1`, the growth is 43% (inactive) and 80.7% (inactive).
In the case of `O=[N+]([O-])c1ccc(-n2[nH]nnc2=S)cc1`, the growth is 102% (inactive).
Consider `COC(=O)/C=C/c1cc(O)c2c(c1)C(C(=O)OC)C(c1ccc(O)c(O)c1)O2` (configuration not stated), for which the growth was 9.16% (active) and 9.69% (active).
Regarding `COC(=O)c1nc(N)nc(C(=O)OC)c1C(=O)c1ccc(OC)cc1`, the growth is 102% (inactive) and 52% (inactive).
Still for that read-out and setting: the figure for `COc1cc2c(c(OC)c1OC)-c1ccc(OC)c(=O)cc1[C@@H](NC(C)=O)CC2` is 9.04% (active) and 10.4% (inactive) and -25.7% (active); for `CN1CCN(c2ccc3nc(-c4c(N)c5c(F)cccc5[nH]c4=O)[nH]c3c2)CC1` it is -26.6% (active) and -24.4% (active); for `NC(=S)NN=C1CCC(C2CCCCC2)CC1` (configuration not stated) it is 89.9% (inactive) and 89.5% (inactive).
On the same count and under the same terms, the figure for `c1ccc2cc(C[n+]3ccn(Cc4ccc5ccccc5n4)c3)ccc2c1` is 14.5% (inactive) and 21.2% (inactive); for `CN(C)CCC(=O)c1ccc(Cl)cc1` it is 110% (inactive) and 91.3% (inactive).
For `Fc1ccccc1Nc1n[nH]c(=S)s1`, the growth is 107% (inactive).
`CCOc1ccc2cc(-c3nn(CC4CCN(C)CC4)c4ncnc(N)c34)ccc2c1`: the growth was 87.5% (inactive) and 2.73% (active).
For the molecule `CC[N+](CC)(CC(=O)Nc1c(C)cccc1C)Cc1ccccc1`, the growth is 94.7% (inactive).
`CC1=CCC2CC1C2(C)C` (configuration not stated): the growth was 102% (inactive) and 98.4% (inactive).
Same read-out and setting: the same measure for `CC1(C)[C@@H](OC(=O)CCC(=O)O)CC[C@]2(C)[C@H]3C(=O)C=C4[C@@H]5C[C@@](C)(C(=O)O)CC[C@]5(C)CC[C@@]4(C)[C@]3(C)CC[C@@H]12`: 92.3% (inactive) and 5.05% (active); for `CCC(O)c1ccccc1` (configuration not stated): 96.8% (inactive) and 104% (inactive).
As to `CN(Cc1ccccc1)Cc1ccccc1`, the growth was 113% (inactive).
In the case of `COc1ccc(-c2ncnc3c2ncn3C/C=C/CCl)cc1`, the growth was 67.2% (inactive) and 77.5% (inactive).
For `NS(=O)(=O)c1cc2c(cc1Cl)NC(C(Cl)Cl)NS2(=O)=O` (configuration not stated), the growth was 97% (inactive) and 93.9% (inactive).
For `O=Nc1ccc(O)cc1`, the growth is 109% (inactive) and 98.1% (inactive).
In the case of `COc1ccc2c(=O)cc(-c3ccccc3)[nH]c2c1`, the growth was 9.54% (active) and -12.9% (active).
Same read-out and setting: the figure for `O=CC(O)C(O)C(O)CO` (configuration not stated) is 114% (inactive) and 99.3% (inactive).
As to `CN(C)c1ccc(/C=C(\C#N)c2ccccc2)cc1`, the growth was 11.3% (inactive) and 14% (inactive) and 23.9% (inactive).
`OCCN1CCN(CCO)CC1`: the growth is 96.3% (inactive) and 100% (inactive) and 104% (inactive).
Turning to `CC1=C[C@H]2c3c(c(O)c(O)c4oc5cc(O)cc(O)c5c(=O)c34)[C@H](c3cc(O)c(O)c4oc5cc(O)cc(O)c5c(=O)c34)[C@H]2C(C)(C)C1`, the growth is 2.32% (active).
Take `CCOc1ccc2c(S(=O)(=O)O)cccc2c1[N+](=O)[O-]`: the growth was 101% (inactive) and 88.4% (inactive).
Turning to `Nc1ccccc1Nc1ccccc1`, the growth is 67.8% (inactive) and 85.5% (inactive).
Take `Oc1ccccc1C=NCC1CCC(CN=Cc2ccccc2O)CC1` (configuration not stated): the growth is 99.4% (inactive).
Consider `Clc1ccc(NC(Nc2ccc(Cl)cc2)C(Cl)(Cl)Cl)cc1`, for which the growth is 17.7% (inactive) and 43.8% (inactive).
